# Measurements from PubChem BioAssay (Tox21).
# Results filed as inconclusive are left out. Activity calls are given as the source filed them. Calls come from the whole dose curve; as a rule, active = well fitted activation curve with a large enough effect; inconclusive = small, poorly fitted or top-dose-only effect; inactive = flat fitted curve, though single readings scatter. Non-standard residues stand in square brackets, D forms with d. Residues, ends and D or L forms follow the SMILES beside them. Orn = NCCC[C@H](N)C(=O)O
# Assay: qHTS assay to identify small molecule phospholipidosis (PLD) inducers (AID 1259344)
# Conditions: HepG2 phospholipidosis, LipidTOX Red imaging, 24 h; series mostly up to 38.3 µM; PLD induction: at the top concentration
# How it was run: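 Read-out is LipidTOX Red fluorescence (ex 595/em 615) imaged in HepG2 cells after 24 h compound exposure at 37 C, with Hoechst nuclear counterstain (ex 352/em 461) allowing per-cell normalisation.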
# % is set by controls: 0 for no effect and ±100 for the full control effect.
Compound,PLD induction,Potency
C/C=C/C1=C(C(=O)O)N2C(=O)[C@@H](NC(=O)[C@H](N)c3ccc(O)cc3)[C@H]2SC1,-0.389% (inactive),–
O=C1[O][Bi][O]c2ccccc21,-0.561% (inactive),–
O=C(O)c1cc(=O)c2c3nc4ccccc4oc-3cc(=O)c2[nH]1,-1.09% (inactive),–
O=C[C@H](O)[C@@H](O)[C@@H](O)[C@H](O)CO,1.3% (inactive),–
CCCCCCCCCCCCCCCCCCOCC(COP(=O)([O-])OCC[N+](C)(C)C)OC (stereo not given),-0.602% (inactive),–
CC[C@@H](C)[C@H](N)C(=O)O,-0.598% (inactive),–
NCCO/C=C/[C@H](N)C(=O)O,1.88% (inactive),–
NCC1CCC(C(=O)O)CC1 (stereo not given),2.82% [at 15.5 µM] (inactive),–
CC[C@@H](C(=O)[C@@H](C)[C@@H](O)[C@H](C)CCc1ccc(C)c(O)c1C(=O)O)[C@H]1O[C@](CC)([C@H]2CC[C@](O)(CC)[C@H](C)O2)C[C@@H]1C,-2.45% (inactive),–
C[C@@H]1C[C@H]2[C@@H]3C[C@H](F)C4=CC(=O)C=C[C@]4(C)[C@@]3(Cl)[C@@H](O)C[C@]2(C)[C@H]1C(=O)COC(=O)C(C)(C)C,0.359% (inactive),–
CCCCCCCCCCCC[n+]1ccc2ccccc2c1,-1.2% (inactive),–
CC1(C)CCC(NC(=O)[C@@H](N)CCC(=O)O)CC1,-0.692% (inactive),–
C[N+](C)(C)CCOP(=O)(O)OP(=O)([O-])OC[C@H]1O[C@@H](n2ccc(N)nc2=O)[C@H](O)[C@@H]1O,–,inactive
CC(C)[N+]1(C)[C@@H]2CC[C@H]1CC(OC(=O)C(CO)c1ccccc1)C2 (stereo not given in full),–,inactive
CC(=O)Oc1cc(C(F)(F)F)ccc1C(=O)O,-0.104% [at 15.5 µM] (inactive),–
CCC(=O)OC(OP(=O)(CCCCc1ccccc1)CC(=O)N1C[C@H](C2CCCCC2)C[C@H]1C(=O)O)C(C)C (stereo not given in full),-0.0484% (inactive),–
CCN(CC)C(=O)[C@]1(c2ccccc2)C[C@@H]1CN,1.32% (inactive),–
CSCC[C@H](NC(=O)[C@H](Cc1ccc(OS(=O)(=O)O)cc1)NC(=O)[C@@H](N)CC(=O)O)C(=O)NCC(=O)N[C@@H](Cc1c[nH]c2ccccc12)C(=O)N[C@@H](CCSC)C(=O)N[C@@H](CC(=O)O)C(=O)N[C@@H](Cc1ccccc1)C(N)=O,–,inactive
CO/N=C(\C(=O)N[C@@H]1C(=O)N2C(C(=O)[O-])=C(C[n+]3ccc(N)n3CCO)CS[C@H]12)c1csc(N)n1,0.43% (inactive),–
CCC(O)c1ccccc1 (stereo not given),-0.841% (inactive),–

Compound,PLD induction,Potency
CC(C)[C@H](NC(=O)[C@H](CC(=O)O)NC(=O)[C@H](CCCCN)NC(=O)[C@@H](N)CCCN=C(N)N)C(=O)N[C@@H](Cc1ccc(O)cc1)C(=O)O (H-RKDVY-OH),-0.269% (inactive),–
CNCC(=O)N[C@@H](CCCN=C(N)N)C(=O)N[C@H](C(=O)N[C@@H](Cc1ccc(O)cc1)C(=O)N[C@H](C(=O)N[C@@H](Cc1cnc[nH]1)C(=O)N1CCC[C@H]1C(=O)N[C@@H](C)C(=O)O)C(C)C)C(C)C,0.0608% (inactive),–
NC(=O)[C@H]1O[C@@H](O)[C@H](O)[C@@H](O)[C@@H]1O,0.14% (inactive),–
CC(=O)OCC(=O)[C@@]1(O)CC[C@H]2[C@@H]3CCC4=CC(=O)CC[C@]4(C)C3=CC[C@@]21C,-0.152% (inactive),–
O=S(=O)(O)O,-1.3% (inactive),–
CC(C)C[C@@H]1NC(=O)[C@H](CCCN)NC(=O)[C@H](C(C)C)NC(=O)[C@@H]2CCCN2C(=O)[C@@H](Cc2ccccc2)NC(=O)[C@H](CC(C)C)NC(=O)[C@H](CCCN)NC(=O)[C@H](C(C)C)NC(=O)[C@@H]2CCCN2C(=O)[C@@H](Cc2ccccc2)NC1=O (cyclo(V[Orn]L[dF]PV[Orn]L[dF]P)),-0.87% (inactive),–
O=P(O)(O)OP(=O)(O)OP(=O)(O)O,2.95% (inactive),–
CCCCCCCCCCCCCCCCCC(=O)O,-0.834% (inactive),–
CCC(NC(C)C)C(O)c1ccc(O)c(O)c1 (stereo not given),-0.344% (inactive),–
CC12CCC(C[N+](C)(CCC[N+](C)(C)C)C1)C2(C)C (stereo not given),-0.0087% (inactive),–
CO/N=C(\C(=O)N[C@@H]1C(=O)N2C(C(=O)[O-])=C(C[n+]3cccc4c3CCC4)CS[C@H]12)c1csc(N)n1,-0.257% (inactive),–
Cc1ncc(C[n+]2csc(CCO)c2C)c(N)n1,-0.398% [at 15.5 µM] (inactive),–
CC[C@H]1OC(=O)[C@H](C)C(=O)[C@H](C)[C@@H](O[C@@H]2O[C@H](C)C[C@H](N(C)C)[C@H]2O)[C@](C)(OC)C[C@@H](C)C(=O)[C@H](C)[C@H]2N(CCCCn3cnc(-c4cccnc4)c3)C(=O)O[C@]12C,–,inactive
CN1C(=O)C[C@@H](C(=O)N[C@@H](Cc2cnc[nH]2)C(=O)N2CCC[C@H]2C(N)=O)NC1=O,0.738% (inactive),–
CS(=O)(=O)c1ccc([C@@H](O)[C@@H](COC(=O)CN)NC(=O)C(Cl)Cl)cc1,0.141% (inactive),–
NCCCC(=O)O,-1.08% (inactive),–
O=C(O)c1ccccc1O,–,inactive
CN(C)CCc1c[nH]c2ccc(Cn3cncn3)cc12,-0.941% (inactive),–
C[C@@H]1O[C@@H](OC[C@H]2O[C@@H](Oc3c(-c4ccc(OCCO)c(OCCO)c4)oc4cc(OCCO)cc(O)c4c3=O)[C@H](O)[C@@H](O)[C@@H]2O)[C@H](O)[C@H](O)[C@H]1O,0.559% (inactive),–
O=C1CC[C@@H](C(=O)N[C@H]2C[C@@H]2c2ccccc2)N1,-0.412% (inactive),–
